# Sm TGR inh – S. mansoni TGR enzyme inhibition | Potency, µM (top dose mostly 114 µM), for inactives: at the highest dose activity change, negative = inhibition, hits mostly inhibitors | purified TGR, DTNB reduction, TNB absorbance 405 nm | AID 485364 | Q962Y6 | 3% of 360,000 active; also: nearly all actives have a fitted effect of over 60% in size
#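 Kinetic colorimetric format: TGR-catalysed, NADPH-driven DTNB reduction monitored via TNB absorbance. Enzyme dispensed at 20 nM; compound exposure 15 min at room temperature before reaction start.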
# AmpC no deterg – AmpC beta-lactamase inhibition without detergent; AmpC nitrocefin hydrolysis, absorbance 480 nm, 0.0001% Triton; 0.52% of 330,000 active; AID 485341; P00811; Potency, µM (series often up to 57.1 µM), for inactives: at the top dose activity change, negative = inhibition, actives largely listed as inhibitors;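 also: plate controls were no compound for no effect and no enzyme for full effect; nearly all actives have a fitted effect of over 20% in size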
# Target sequence (P00811 whole entry, looked up): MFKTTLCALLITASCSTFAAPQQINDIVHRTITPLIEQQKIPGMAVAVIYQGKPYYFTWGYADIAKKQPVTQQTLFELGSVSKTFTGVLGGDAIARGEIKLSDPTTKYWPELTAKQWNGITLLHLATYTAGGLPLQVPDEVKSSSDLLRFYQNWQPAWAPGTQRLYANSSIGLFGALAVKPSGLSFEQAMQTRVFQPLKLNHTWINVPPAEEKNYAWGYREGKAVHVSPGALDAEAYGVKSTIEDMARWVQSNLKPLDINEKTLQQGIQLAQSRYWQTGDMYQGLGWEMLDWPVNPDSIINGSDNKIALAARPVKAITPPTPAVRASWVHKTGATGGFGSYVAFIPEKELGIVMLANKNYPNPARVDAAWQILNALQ
#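 20 mM phosphate pH 7.0 + 0.01% (detergent screen) or 0.0001% Triton X-100; 5.3 nM AmpC reagent; cpd preinc 15 min RT; nitrocefin (800 uM stock) to start; A480 q20 s × 4 min; Activity was normalised to no-enzyme and no-compound control wells.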
# AmpC detergent – AmpC beta-lactamase inhibition with detergent present; AmpC hydrolysis of nitrocefin, absorbance 480 nm, 0.01% Triton; Potency, µM (doses to about 114 µM), for the others: at the highest dose activity change, negative = inhibition, most hits filed as inhibitors; 0.041% of 370,000 active; AID 485294; P00811;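 also: 0% = no-compound wells and -100% = no-enzyme wells; nearly all actives have a fitted effect of over 25% in size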
#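 AmpC (5.3 nM in the dispensed reagent) in 20 mM phosphate pH 7.0 with 0.01% (detergent screen) or 0.0001% Triton X-100 was preincubated with compounds for 15 min at room temperature. Nitrocefin was then added from an 800 uM solution, and hydrolysis was followed at 480 nm.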
# Starred values were filed as active, the others as inactive; ? = inconclusive; . = not tested or not shown; [ ] = another dose, or the depositor's remark. Compounds with a hit are over-represented: about 3.3% of the library has one in this group of screens. Calls follow the shape of the dose curve; as a rule, active = well fitted curve in the direction sought with a large enough effect; inconclusive = small, poorly fitted or top-dose-only effect, or another doubt; inactive = no such curve, though single readings can be large; an effect the other way counts as inactive or inconclusive. Unless noted, % is scaled to controls: 0 for no effect and ±100 for the full control effect; potency is read from the fitted curve at half-maximal effect.
SMILES,Sm TGR inh,AmpC no deterg,AmpC detergent
CN(Cc1cccs1)C(=O)c1ccc(S(=O)(=O)N2CCCCC2)cc1,11%,4%,2%
Cn1c(=O)c2sccc2n2c(CCCC(=O)Nc3ccc(Oc4ccc(Cl)cc4)cc3)nnc12,2%,.,1%
O=C(C1=C[C@H](c2ccc(C(F)(F)F)cc2)C[C@H](OCc2ccc(CO)cc2)O1)N1CCOCC1,?,143%,-3%
CC(=O)c1ccc(-n2c(CCC(=O)O)ccc2-c2ccc(Br)cc2)cc1,?,79%,-5%
Cc1c(O)nc(SCC(=O)Nc2ccc(Cl)cc2Cl)n(-c2ccc(F)cc2)c1=O,1%,.,21%
CSc1oc(-c2ccco2)nc1S(=O)(=O)c1ccccc1,35µM*,-27%,?
COc1ccc(OC)c(S(=O)(=O)NCCc2sc(-c3cccnc3)nc2C)c1,-24%,.,1%
CCN(CC)C(=O)Cn1ncc2c([nH]c3ccc(C)cc32)c1=O,3%,.,14%
CN(C1=C(N2CCCCC2)C(=O)c2ccccc2C1=O)c1ccccc1,?,-28%,3%
Cc1ccc(-c2nnc(Nc3ccc(S(N)(=O)=O)cc3)c3ccccc23)cc1S(=O)(=O)N1CCOCC1,5%,.,15%
COCCNC(=S)Nc1ccc2nc(N3CCN(C)CC3)cc(C)c2c1,40µM*,-9%,-3%
O=C(Nc1cccc(Cl)c1Cl)c1cc(S(=O)(=O)NCc2ccc3c(c2)OCO3)ccc1F,4%,.,-2%
CC(C)OC(=O)CSc1nc(N)c(C#N)c(-c2ccco2)c1C#N,40µM*,-18%,5%
Cc1ccc(S(=O)(=O)N2CCN(Cc3ccccc3)CC2)c(C)c1NS(C)(=O)=O,1%,.,9%
Cc1ccc(S(=O)(=O)c2nc(-c3cccc(C)c3)oc2N2CCN(c3ccccc3)CC2)cc1,10%,.,-1%
Cc1ccc(-c2noc(-c3ccc(N4CCN(C)CC4)c([N+](=O)[O-])c3)n2)cc1,-5%,.,22%
Oc1ccc2ccccc2c1C=NC1CCCCC1,40µM*,-25%,-9%
COc1cc(/C=N/Nc2ccccc2[N+](=O)[O-])cc(OC)c1O,-4%,-4%,0%
CC1=C(c2ccc(F)cc2)S(=O)(=O)N=C1N1CCC(C(=O)NCCc2cccc(C)c2)CC1,-16%,.,13%
CCc1ccc(S(=O)(=O)c2nnn3c2nc(NCCc2ccccc2)c2sccc23)cc1,9%,.,-5%
Cc1ccc(Nc2nc3ccccc3nc2Nc2c(C)n(C)n(-c3ccccc3)c2=O)cc1,-12%,-49%,?
C/C=C(/C)C(=O)O[C@H]1[C@@H](O)c2c(ccc3ccc(=O)oc23)OC1(C)C,-5%,-2%,?
Cc1ccc(C)c(NC(=O)C2CCN(S(=O)(=O)c3c(C)noc3/C=C/c3cccs3)CC2)c1,0%,.,-7%
CCOC(=O)c1cnn(-c2ccc(C(=O)Nc3cc(OC)c(OC)c(OC)c3)cc2)c1N,-6%,.,8%
Cc1ccc(CN(C)C(=O)c2cc(COc3ccc(F)cc3Cl)on2)o1,25µM*,6%,-5%
SMILES,Sm TGR inh,AmpC no deterg,AmpC detergent
Cc1c(N=Cc2ccc(Cl)o2)c(=O)n(-c2ccccc2)n1C,22µM*,55%,2%
Cc1cc2oc(=O)cc(Cn3ncc(Cl)c(Cl)c3=O)c2cc1Cl,3.5µM*,-42%,-5%
COc1ccc2cc(CN(Cc3ccco3)C(=S)NCC3CCCO3)c(=O)[nH]c2c1 (configuration not stated),-27%[57.1 µM],-11%,-1%
CC(C)c1ccc(NC(=O)CN2C(=O)COc3ccc(S(=O)(=O)N4CCCCCC4)cc32)cc1,1%,.,7%
CCOc1ccc2cc(C3CC(c4ccco4)=NN3S(C)(=O)=O)c(=O)[nH]c2c1 (configuration not stated),3.2µM*,5%,0%
COc1ccccc1-c1noc(-c2ccc(NC(C)C)c([N+](=O)[O-])c2)n1,28%,.,8%
O=c1[nH]c2ccc(NCc3ccc(-c4ccccc4F)o3)cc2[nH]1,2%,.,21%
COC(CN(C(=O)CCl)C(C(=O)NC1CCCCC1)c1ccc(C)cc1)OC (configuration not stated),45µM*,-11%,?
CN(C)c1cc(Cl)c2nonc2c1N,50µM*,?,-5%
NC(=S)Nn1c(CCC(=O)O)ccc1-c1ccccc1,2%,-11%,-11%
C#CCOCCOCCOCCNc1nc(N2CCN(C(=O)CCCCCCCCCCNC(=O)[C@H]([C@@H](C)CC)n3cc(CCCCCN)nn3)CC2)nc(N2CCN(C(=O)CCCCCCCCCCNC(=O)[C@@H]([C@H](C)O)n3cc(C)nn3)CC2)n1,-29%,295%,12%
COc1ccc(F)cc1S(=O)(=O)NCC(c1ccco1)S(=O)(=O)c1ccc(F)cc1 (configuration not stated),0.32µM*,.,1%
CC(=O)/C=C\c1cn(-c2ncc(C(F)(F)F)cc2Cl)c2ccccc12,5%,?,-1%
CCOC(=O)Cn1c(=O)n(CC2CCCO2)c2nc(-c3ccc(CC)cc3)nc(C(N)=O)c21 (configuration not stated),-5%,.,7%
Cc1cccc(C(=O)NNC(=O)c2cccc(C)c2)c1,8%,-9%,1%
Cc1ccc(S(=O)(=O)CCC(=O)N(CCN2CCOCC2)c2nc3ccccc3s2)cc1,35µM*,28%,0%
NC1CCc2cc(O)c(O)cc2C1 (configuration not stated),45µM*,-31%,?
CN(C)c1ccc(NC(=O)CSC2=Nc3ccccc3C3=NC(CC(=O)NCc4ccccc4)C(=O)N23)cc1 (configuration not stated),-1%,.,11%
O=C(COC(=O)C1(c2ccc(F)cc2)CCCC1)NCc1ccco1,32µM*,-10%,3%
O=C1C2C3C=CC(C3)C2C(=O)N1c1ccc2c(c1)OCO2 (configuration not stated),-15%,-10%,2%
COc1ccc(NC(=O)CC2C(=O)N(c3cccc(OC)c3)C(=O)N2CCC(C)C)cc1 (configuration not stated),-15%,25%,-3%
Cc1c(C(=O)NC(C)c2ccccc2)sc2ncnc(N(C)C3CCCCC3)c12 (configuration not stated),12%,.,9%
COC(=O)c1ccc(NC(=O)c2cccc(OC)c2)cc1,1%,-33%,0%
O=C(CSc1ccc2c(c1)OCCO2)NCc1ccco1,20µM*,-23%,-3%
CC(=O)NC(c1ccc(Cl)cc1Cl)c1ccc2cccnc2c1O (configuration not stated),-18%,10%,-14%
SMILES,Sm TGR inh,AmpC no deterg,AmpC detergent
O=C(CC1Nc2cccc3cccc(c23)NC1=O)Nc1ccccc1 (configuration not stated),-11%,-50%,-18%
CC(=O)c1ccc(OCc2cc(C(=O)N3CC4C[C@@H]5CC3C[C@H](C4)C5)no2)cc1,-26%,71%,-14%
O=S(=O)(c1ccc(NC(=S)Nc2ccccc2)cc1)N1CCOCC1,45µM*,-3%,-2%
Cc1ccc(-n2nc(CO)c(C(=O)NCCc3ccccc3)n2)cc1C,-10%,.,?
Cc1ccc(NC(=O)Cn2c(CCC(=O)O)ccc2-c2cccs2)cc1Cl,25µM*,-49%,3%
CCOC(=O)Cn1c(CCC(=O)O)ccc1-c1ccc(F)cc1,-35%,-39%,0%
Cc1ccc2c(c1)C1C=CCC1C(C(=O)O)N2 (configuration not stated),0.71µM*,-36%,-16%
N#CC(C#N)=Cc1ccc(C=C(C#N)C#N)cc1,2.2µM*,-30%,6%

# Source: PubChem (National Center for Advancing Translational Sciences (NCATS))
